This is part of a sample that, as a whole, favours compounds with a hit. Of some 83,000 tested, about 20% had one in any assay.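 Single-concentration screen, 48 h exposure, 96-well plates. Endpoint: percent growth. Below 10 = active.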 Unmarked numbers belong to inactive results. Active and inactive are the calls of the source.
System: HT29 colon
Assay: NCI-60 one-dose screen, 48 h (100 = growth as untreated, 0 = no growth, -100 = all killed)
Settings: 10 µM unless noted

SMILES | growth
O=C(CSc1nc2ccc([N+](=O)[O-])cc2[nH]1)Nc1ccc(F)c(Cl)c1 | 14.4%
Cc1cc(C)c(O)c(CNCCCCCCNCc2cc(C)cc(C)c2O)c1 | -6.14% (active)
CS(=O)(=O)c1cccnn1 | 89.7%
Cc1ccc(S(=O)(=O)Nc2ccccc2)cc1N | 107%
Nc1cc(C(=O)O)[nH]c(=S)n1 | 101%
COc1ccc(-c2nc3ccccn3c2/C=C/C(=O)c2cc(OC)c(OC)c(OC)c2)cc1OC | 16.7%
O=C(Nc1cccc2cccnc12)c1cc(C(=O)c2ccc(Cl)cc2)n2ccc(-c3ccncc3)cc12 | 100%
Cc1cccc(C[C@H](NC(=O)Nc2ccc(C)cc2F)C(=O)N[C@@H]2C(=O)N3C[C@H](O)C[C@H]3C(=O)N3CCN(C)C[C@H]3C(=O)N[C@@H](C)C(=O)N3C[C@H](C)C[C@H]3C(=O)O[C@H]2C)c1 | 33.8%
O=C1COCCN1c1ccc(NCc2cn(Cc3cccc4ccccc34)c3ccccc23)cc1 | 97.7%
COc1ncnc2c(-c3ccccc3)cn(COCc3ccccc3)c12 | 47.8%
O=C1CN(Cc2ccc(C(=O)NO)cc2)C(=O)[C@@H](Cc2ccccc2)N1 | 113%
CC(C)C1=NOC(=O)C1=Cc1cn(-c2ccco2)nc1-c1ccccc1 | 86.3%
c1ccc(-c2nnc(-c3c[nH]c4ncccc34)s2)cc1 | 106%
COCCCNc1nc(NC(=O)c2cc(Br)cc(C(F)(F)F)c2)cc(-c2cccnc2)n1 | 83.7%
CCn1cc(-c2cc(-c3ccc(Cl)cc3)nc(N)n2)c(-c2ccc(Br)cc2)n1 | 55.8%
CCOC(CNC(=O)c1cccc([N+](=O)[O-])c1)OCC | 111%
Cc1cccc([N+](=O)[O-])c1I | 106%
CCOc1cc(NC(=O)c2ccccc2)c(OCC)cc1N | 121%
CN(C)CCOc1ccc(/C(=C(/CCCl)c2ccccc2)c2ccccc2)cc1 | -78.8% (active)

SMILES | growth
Nc1nc(N)c2c(n1)NC(c1ccc(F)cc1)C1CCc3ccccc3C1=N2 (stereo unspecified) | 27.9%
CNC(=O)c1cc(Oc2ccc3nc(NC(=O)c4ccc5ncccc5c4)sc3c2)ccn1 | 69.9%
CC1(C)CC[C@]23CC[C@]4(C)[C@H](CC[C@@H]5[C@@]6(C)C/C(=C/c7ccncc7)C(=O)C(C)(C)[C@@H]6CC[C@]54C)[C@H]2[C@H]1OC3=O | 71.5% [100 µM]
CC1=CC[C@@H]2C(C)(C)C(=O)CC[C@@]2(C)[C@@H]1COc1ccc2ccc(=O)oc2c1 | 78.5%
COc1ccc(/C=C/C=C\C(=O)c2ccc(-n3ccnc3)cc2)cc1 | 93.4%
CCc1cccc(Cl)c1 | 92.8%
Cc1ccc(S(=O)(=O)n2cc(C(=O)C(=O)N3CCCCC3)c3ccccc32)cc1 | 88.3%
Cn1cc(-c2noc(-c3cn(C)c4ncc(F)cc34)n2)c2cc(Cl)ccc21 | 25.5%
O=C(Nc1cccc2ccccc12)c1cc2ccccc2cc1O | 68.9%
C#C[C@]1(O)CC[C@H]2[C@@H]3CC=C4c5nc(Nc6ncccn6)sc5CC[C@]4(C)[C@H]3CC[C@@]21C | 55.4%
CC(=O)OC[C@]12CC[C@@H](C(=O)CBr)[C@@H]1[C@H]1CC[C@@H]3[C@@]4(C)CCCNC(C)(C)[C@@H]4CC[C@@]3(C)[C@]1(C)CC2 | -81.9% [100 µM] (active)
O=S(=O)(c1ccc(N/N=C\c2ccccc2Cl)cc1)c1ccc(N/N=C/c2ccccc2Cl)cc1 | 79.2%
Nc1nc(Cl)c2ncn(Cc3cc4c(cc3I)OCO4)c2n1 | 9.61% (active)
Cc1ccc2c(c1)/C(=N\N=C/c1cn(C(C)C)c3ccccc13)C(=O)N2 | 11.3%
O=C1CC(c2ccccc2)Cc2nc3ccc(Cl)cc3cc21 (stereo unspecified) | 4.39% (active)
C=C(C)[C@@H]1CC[C@]2(C(N)=O)CC[C@]3(C)[C@H](CC[C@@H]4[C@@]5(C)CC[C@H](O)C(C)(C)[C@@H]5CC[C@]43C)[C@@H]12 | -49.5% [100 µM] (active)
COc1ccc(-c2cc(-c3ccc(Cl)cc3)nc(SCCCCCCC(=O)NO)n2)cc1 | 10.8%
Cc1cc[n+](CCCCCCCCCC[n+]2ccc(C)cc2)cc1 | 84.3%
CCCSc1nc(N)nc2nc[nH]c12 | 112%

System: SNB-75 CNS
Assay: as above
Settings: 10 µM unless noted

SMILES | growth
O=C(CSc1nc2ccc([N+](=O)[O-])cc2[nH]1)Nc1ccc(F)c(Cl)c1 | 28.7%
Cc1cc(C)c(O)c(CNCCCCCCNCc2cc(C)cc(C)c2O)c1 | -23.7% (active)
CS(=O)(=O)c1cccnn1 | 48.9%
Cc1ccc(S(=O)(=O)Nc2ccccc2)cc1N | 95%
Nc1cc(C(=O)O)[nH]c(=S)n1 | 91.4%
COc1ccc(-c2nc3ccccn3c2/C=C/C(=O)c2cc(OC)c(OC)c(OC)c2)cc1OC | 46.1%
O=C(Nc1cccc2cccnc12)c1cc(C(=O)c2ccc(Cl)cc2)n2ccc(-c3ccncc3)cc12 | 86.6%
Cc1cccc(C[C@H](NC(=O)Nc2ccc(C)cc2F)C(=O)N[C@@H]2C(=O)N3C[C@H](O)C[C@H]3C(=O)N3CCN(C)C[C@H]3C(=O)N[C@@H](C)C(=O)N3C[C@H](C)C[C@H]3C(=O)O[C@H]2C)c1 | 23.6%
O=C1COCCN1c1ccc(NCc2cn(Cc3cccc4ccccc34)c3ccccc23)cc1 | 79.6%
COc1ncnc2c(-c3ccccc3)cn(COCc3ccccc3)c12 | 99.8%
O=C1CN(Cc2ccc(C(=O)NO)cc2)C(=O)[C@@H](Cc2ccccc2)N1 | 85.9%
CC(C)C1=NOC(=O)C1=Cc1cn(-c2ccco2)nc1-c1ccccc1 | 80.8%
c1ccc(-c2nnc(-c3c[nH]c4ncccc34)s2)cc1 | 59.6%
COCCCNc1nc(NC(=O)c2cc(Br)cc(C(F)(F)F)c2)cc(-c2cccnc2)n1 | 115%
CCn1cc(-c2cc(-c3ccc(Cl)cc3)nc(N)n2)c(-c2ccc(Br)cc2)n1 | 82.4%
CCOC(CNC(=O)c1cccc([N+](=O)[O-])c1)OCC | 82.6%
Cc1cccc([N+](=O)[O-])c1I | 94.9%
CCOc1cc(NC(=O)c2ccccc2)c(OCC)cc1N | 106%
CN(C)CCOc1ccc(/C(=C(/CCCl)c2ccccc2)c2ccccc2)cc1 | 36.8%

SMILES | growth
Nc1nc(N)c2c(n1)NC(c1ccc(F)cc1)C1CCc3ccccc3C1=N2 (stereo unspecified) | 63.1%
CNC(=O)c1cc(Oc2ccc3nc(NC(=O)c4ccc5ncccc5c4)sc3c2)ccn1 | 86.5%
CC1(C)CC[C@]23CC[C@]4(C)[C@H](CC[C@@H]5[C@@]6(C)C/C(=C/c7ccncc7)C(=O)C(C)(C)[C@@H]6CC[C@]54C)[C@H]2[C@H]1OC3=O | -49.9% [100 µM] (active)
CC1=CC[C@@H]2C(C)(C)C(=O)CC[C@@]2(C)[C@@H]1COc1ccc2ccc(=O)oc2c1 | 76.6%
COc1ccc(/C=C/C=C\C(=O)c2ccc(-n3ccnc3)cc2)cc1 | 90.8%
CCc1cccc(Cl)c1 | 91%
Cc1ccc(S(=O)(=O)n2cc(C(=O)C(=O)N3CCCCC3)c3ccccc32)cc1 | 73.8%
Cn1cc(-c2noc(-c3cn(C)c4ncc(F)cc34)n2)c2cc(Cl)ccc21 | -24.2% (active)
O=C(Nc1cccc2ccccc12)c1cc2ccccc2cc1O | 12.8%
C#C[C@]1(O)CC[C@H]2[C@@H]3CC=C4c5nc(Nc6ncccn6)sc5CC[C@]4(C)[C@H]3CC[C@@]21C | -7.12% (active)
CC(=O)OC[C@]12CC[C@@H](C(=O)CBr)[C@@H]1[C@H]1CC[C@@H]3[C@@]4(C)CCCNC(C)(C)[C@@H]4CC[C@@]3(C)[C@]1(C)CC2 | -98.3% [100 µM] (active)
O=S(=O)(c1ccc(N/N=C\c2ccccc2Cl)cc1)c1ccc(N/N=C/c2ccccc2Cl)cc1 | 61.5%
Nc1nc(Cl)c2ncn(Cc3cc4c(cc3I)OCO4)c2n1 | 73.5%
Cc1ccc2c(c1)/C(=N\N=C/c1cn(C(C)C)c3ccccc13)C(=O)N2 | 67.3%
O=C1CC(c2ccccc2)Cc2nc3ccc(Cl)cc3cc21 (stereo unspecified) | 29.7%
C=C(C)[C@@H]1CC[C@]2(C(N)=O)CC[C@]3(C)[C@H](CC[C@@H]4[C@@]5(C)CC[C@H](O)C(C)(C)[C@@H]5CC[C@]43C)[C@@H]12 | -39.1% [100 µM] (active)
COc1ccc(-c2cc(-c3ccc(Cl)cc3)nc(SCCCCCCC(=O)NO)n2)cc1 | 34.5%
Cc1cc[n+](CCCCCCCCCC[n+]2ccc(C)cc2)cc1 | 95.3%
CCCSc1nc(N)nc2nc[nH]c12 | 108%

— PubChem BioAssay (NCI)
